{
  "source": "PubChem BioAssay (NCATS)",
  "note": "Active and inactive are the calls of the source. Calls follow the shape of the dose curve; as a rule, active = well fitted activation curve with a large enough effect; inconclusive = small, poorly fitted or top-dose-only effect; inactive = no such curve, though single readings can be large or run the other way.",
  "data": [
    {"target": "Cytochrome P450 3A4 (Homo sapiens) (UniProt P08684)", "sequence (P08684 whole entry, looked up)": "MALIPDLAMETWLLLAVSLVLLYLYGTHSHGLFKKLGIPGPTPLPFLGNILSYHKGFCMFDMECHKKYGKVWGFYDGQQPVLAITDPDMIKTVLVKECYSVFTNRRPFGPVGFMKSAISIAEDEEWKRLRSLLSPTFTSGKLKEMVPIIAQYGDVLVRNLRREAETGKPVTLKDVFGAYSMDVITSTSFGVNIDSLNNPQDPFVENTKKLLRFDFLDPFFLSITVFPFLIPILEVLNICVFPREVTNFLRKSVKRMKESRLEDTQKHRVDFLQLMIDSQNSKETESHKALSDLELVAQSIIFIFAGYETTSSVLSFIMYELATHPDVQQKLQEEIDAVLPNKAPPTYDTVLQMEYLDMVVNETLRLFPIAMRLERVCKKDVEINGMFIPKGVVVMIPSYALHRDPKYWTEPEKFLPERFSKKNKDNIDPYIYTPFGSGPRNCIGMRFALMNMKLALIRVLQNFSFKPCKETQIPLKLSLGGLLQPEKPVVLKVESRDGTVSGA", "experiment": "qHTS Assay for Activators of Cytochrome P450 3A4 (AID 885); also: nearly all actives have a fitted effect of over 65% in size", "details": "recombinant CYP3A4, Luciferin-PPXE luminescence, 60 min; series mostly up to 57.1 µM", "description": "NIH Molecular Libraries Screening Centers Network [MLSCN]\nNIH Chemical Genomics Center [NCGC]\nThe P450 gene superfamily is involved in the metabolism and clearance of xenobiotics. This assay used human CYP3A4 to measure the dealkylation of luciferin-6' phenylpiperazinylyl (Luciferin-PPXE; […]) to luciferin. The luciferin is then measured by luminescence after the addition of a luciferase detection reagent. Luciferin-PPXE concentration in the assay was equal to its KM for CYP3A4. Inhibitors and some substrates limit the production of luciferin, and decrease measured luminescence; activators increase the production of luciferin and luminescence.\nNCGC Assay Protocol Summary:\nTwo uL of enzyme and substrate mix (final concentrations: 20nM CYP3A4, 25uM Luciferin-PPXE, 200mM KPO4) were dispensed into a white, solid bottom 1536-well microtiter plate. 23nL of compound was transferred by a pin tool. The plate was incubated at RT for 10 min. Two uL of an NADPH regeneration solution (Promega supplied reagent) was dispensed and the reaction was allowed to continue for 60 min at RT. Then the reaction was stopped by reconstituted luciferin detection buffer. After another 20 min of incubation the plate was read on the ViewLux (Perkin Elmer) at 60 sec exposure and 2x2 binning. This protocol was carried out with Promega-Glo reagents and further information can be found at http://www.promega.com/tbs/tb325/tb325.pdf. Data were normalized to the to AC100 inhibition (57 uM ketoconazole).\nKeywords: P450, CYP2D6, Luciferase, MLSMR, MLSCN, NIH Roadmap, qHTS, NCGC", "values": [
      {"smiles": "O=c1cc(N2CCOCC2)oc2c(-c3ccccc3)cccc12", "outcome": "inactive"},
      {"smiles": "C[C@@H](N)C1CCC(C(=O)Nc2ccncc2)CC1", "note": "(stereo partly specified)", "outcome": "inactive"},
      {"smiles": "O=C(CCc1ccc(O)cc1)c1c(O)cc(O)cc1O", "outcome": "inactive"},
      {"smiles": "Cc1cccc(CN2CCN(C(c3ccccc3)c3ccc(Cl)cc3)CC2)c1", "note": "(stereo unspecified)", "outcome": "inactive"},
      {"smiles": "COc1ccccc1N1CCN(CCN(C(=O)C2CCCCC2)c2ccccn2)CC1", "outcome": "inactive"},
      {"smiles": "O=C1NC(=O)C(c2ccccc2[N+](=O)[O-])=C1Nc1ccc(O)c(Cl)c1", "outcome": "inactive"},
      {"smiles": "Cc1cccc(C#Cc2ccccc2)n1", "outcome": "inactive"},
      {"smiles": "O=Nc1c(-c2c(O)[nH]c3cc(Br)ccc23)[nH]c2ccccc12", "outcome": "inactive"},
      {"smiles": "CC1(C)C(=O)N(CCN2CCC(C(=O)c3ccc(F)cc3)CC2)c2ccccc21", "outcome": "inactive"},
      {"smiles": "CCN(CC)C(=S)SSC(=S)N(CC)CC", "outcome": "inactive"},
      {"smiles": "CC(C)c1ccc2c(c1)c(SC(C)(C)C)c(CC(C)(C)C(=O)O)n2Cc1ccc(Cl)cc1", "outcome": "inactive"},
      {"smiles": "O=C1c2ccccc2-c2n[nH]c3cccc1c23", "outcome": "inactive"},
      {"smiles": "Cc1cc2cc3c(C)cc(=O)oc3c(C)c2o1", "outcome": "inactive"},
      {"smiles": "O=C1c2c(O)cc(O)cc2OC(c2ccc(O)c(O)c2)C1O", "note": "(stereo unspecified)", "outcome": "inactive"},
      {"smiles": "CCOC(=O)C1=C(O)C(=O)N(Cc2ccccc2)C1", "outcome": "inactive"},
      {"smiles": "O=c1c(O)c(-c2cc(O)c(O)c(O)c2)oc2cc(O)cc(O)c12", "outcome": "inactive"},
      {"smiles": "COC(=O)C1=C(C)NC(C)=C(C(=O)OC(C)C)C1c1cccc2nonc12", "note": "(stereo unspecified)", "outcome": "inactive"},
      {"smiles": "Cc1c(OCC(F)(F)F)ccnc1CS(=O)c1nc2ccccc2[nH]1", "note": "(stereo unspecified)", "outcome": "inactive"},
      {"smiles": "CC1(C)NC(=O)N(c2ccc([N+](=O)[O-])c(C(F)(F)F)c2)C1=O", "outcome": "inactive"},
      {"smiles": "NNc1nncc2ccccc12", "outcome": "inactive"},
      {"smiles": "O=C(O)c1cccnc1Nc1cccc(C(F)(F)F)c1", "outcome": "inactive"}
    ]}
  ]
}
